A selection: hits, their analogues and other compounds. The true share with any hit is near 1.8%.
GC-A act = GC-A (human) enzyme activation; P16066; HEK293 GC-A cells, cGMP TR-FRET, EC30 ANP; 0% at EC30 ANP, 100% saturating ANP; activation, % at 10 µM; actives 0.14% (n = 370,000); AID 1671463; in the data active = activation above about 40%
Target sequence (P16066 whole entry, looked up): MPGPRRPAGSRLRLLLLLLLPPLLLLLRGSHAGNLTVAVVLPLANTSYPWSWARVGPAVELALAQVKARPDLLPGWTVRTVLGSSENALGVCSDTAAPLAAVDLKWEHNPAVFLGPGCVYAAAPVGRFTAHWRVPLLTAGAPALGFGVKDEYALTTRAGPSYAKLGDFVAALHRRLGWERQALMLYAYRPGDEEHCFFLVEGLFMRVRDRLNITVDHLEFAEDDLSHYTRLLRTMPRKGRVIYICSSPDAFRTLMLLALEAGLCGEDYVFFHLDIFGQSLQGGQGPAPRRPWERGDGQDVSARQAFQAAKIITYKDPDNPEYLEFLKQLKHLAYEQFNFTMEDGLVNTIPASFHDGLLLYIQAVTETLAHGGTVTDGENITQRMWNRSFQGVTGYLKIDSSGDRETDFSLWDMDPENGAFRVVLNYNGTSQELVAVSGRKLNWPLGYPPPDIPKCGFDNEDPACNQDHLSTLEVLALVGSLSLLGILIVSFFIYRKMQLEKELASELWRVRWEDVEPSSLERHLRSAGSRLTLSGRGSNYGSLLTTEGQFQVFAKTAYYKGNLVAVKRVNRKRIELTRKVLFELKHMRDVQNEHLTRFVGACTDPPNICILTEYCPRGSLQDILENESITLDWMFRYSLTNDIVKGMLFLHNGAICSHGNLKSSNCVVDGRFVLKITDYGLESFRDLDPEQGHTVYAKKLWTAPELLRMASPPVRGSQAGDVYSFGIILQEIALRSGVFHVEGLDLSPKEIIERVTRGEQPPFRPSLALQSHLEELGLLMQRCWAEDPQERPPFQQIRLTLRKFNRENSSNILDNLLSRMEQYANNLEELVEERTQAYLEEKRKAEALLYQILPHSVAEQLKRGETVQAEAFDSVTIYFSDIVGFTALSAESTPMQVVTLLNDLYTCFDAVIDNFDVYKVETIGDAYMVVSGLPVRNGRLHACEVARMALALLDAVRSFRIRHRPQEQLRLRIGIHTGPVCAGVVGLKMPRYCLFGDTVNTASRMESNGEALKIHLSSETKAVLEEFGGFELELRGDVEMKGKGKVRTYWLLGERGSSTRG
Granule exo inh = lytic granule exocytosis inhibition | TALL-104 LAMP-1 surface exposure, flow cytometry; cells stimulated with thapsigargin and PMA | inhibition, % at 10 µM | actives 0.66% (n = 360,000);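 active = inhibition above about 55%, limit read from the data; inconclusive = no clear call, values can overlap the other calls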
Myeloid diff MLP = promotes myeloid progenitor differentiation. actives 1% (n = 360,000). ER-HoxA9 myeloid progenitors, lysozyme-GFP differentiation, flow cytometry. calls only at 10 µM;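 active = normalized GFP-positive differentiation at or above the plate's own cutoff, the solvent-only control mean plus 3 SD; inconclusive = no clear call, values can overlap the other calls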;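 note: cells exposed to compound for four days before flow analysis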
NPR2 activator = GC-B (human) receptor activation. activation, % at 10 µM. P20594. actives 0.11% (n = 370,000). AID 1920062. HEK293-GC-B cells, CNP EC30, cGMP TR-FRET; 0% at EC30 CNP, 100% saturating CNP;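 active = activation at 10 µM reaching about 35% in either raw or pattern-adjusted values, limit read from the data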
The depositor's hits bear a star; i = inactive; ? = inconclusive; . = not tested or not shown; + = active, no number.

SMILES	GC-A act	Granule exo inh	Myeloid diff MLP	NPR2 activator
COc1ccccc1-c1cc(C(F)(F)F)nc(S(=O)(=O)CCCC(=O)N2CCOCC2)n1	70.3*	6.0	?	4.2
O=C(OCC#CCSc1nnc(-c2cccc3ccccc23)o1)c1ccc(F)nc1	-1.5	.	.	-4.9
O=C(NNS(=O)(=O)c1ccccc1[N+](=O)[O-])c1ccccc1Cl	-0.6	-3.9	+	1.1
CCN(C(=O)COC(=O)COc1ccccc1Cl)c1c(N)n(Cc2ccccc2)c(=O)[nH]c1=O	3.2	6.8	i	0.8
N#C/C(=C/c1ccc(N2CCOCC2)o1)C(=O)Nc1ccccc1	0.2	-1.2	+	-8.0
O=C1C(SCCO)=C(SCCO)C(=O)c2ccccc21	50.5*	97.2*	i	-6.7
COc1ccc(C[C@@H]2OC3(C=CC(=O)C=C3)O[C@H]2Cc2ccc(OC)cc2)cc1	.	95.7*	+	.
COc1cc(N(C)C)ccc1C=c1c2ccccc2n2c1cc(-c1ccccc1)[n+]2C	-29.9	99.6*	.	-6.7
COc1ccc(/C=C2\C(=O)NCC(=O)N2C)cc1	-2.1	-6.0	+	1.8
Cc1cccc2cc3c(N)c(C(=O)N4CCc5ccccc54)sc3nc12	-5.1	2.2	+	-3.1
CC(C)C[C@H]1CNC(=O)C(=O)N1C[C@H]1CCCN1C[C@H](CC(C)C)N1C[C@H](Cc2ccccc2)N(CCc2ccccc2)C(=O)C1=O	4.0	-3.1	i	2.9
O=C(NC(=S)Nc1cccc(O)c1)C1CCCCC1	3.0	62.0*	i	2.7
COc1cn(-c2ccccc2)nc1C(=O)Nc1ccc(C)cc1	-2.2	28.9	i	1.0
CC(C)CCNc1nc(-c2ccco2)c2c(c1C#N)CCCC2	20.5	1.3	i	36.1*
C[C@]12CC[C@H]3C(=CCc4cc(O)ccc43)[C@@H]1CCC2=O	0.6	2.2	+	-7.7
COc1ccc(CC(=O)NC(C)c2nnc(SCCOc3ccc(OC)cc3)n2C)cc1 (centres undefined)	-4.7	-0.9	+	-0.4
Clc1cccc(CN2CCN(c3ncc(Cc4ccccc4)cn3)CC2)c1Cl	-0.5	.	.	4.0
CCN(CC)c1ccc(-c2nn3c(-c4ccccc4OC)nnc3s2)cc1	.	80.4*	?	.
COc1ccc(S(=O)(=O)NCC(=O)NCc2cc(=O)n(C)c(=O)n2C)cc1C	-0.8	-2.5	+	-1.3
O=C1C=CN2CCOCC2C1 (centres undefined)	3.5	-9.1	i	6.5
CCc1cc(/C(Cc2ccccn2)=N\O)c(O)cc1O	-7.3	1.6	+	1.2
COc1cc(NC(=O)c2cc(-c3cc(F)ccc3OC(C)C)n[nH]2)cc(OC)c1OC	7.9	-11.8	i	12.1
CCOC(=O)/C(C#N)=C\c1ccc(OCC(=O)Nc2ccc(C)cc2C)c(OC)c1	46.5*	-4.5	i	2.1
CN1CCCCC(NC(=O)CCCl)C1=O (centres undefined)	2.1	.	.	-2.2
CC(=O)Nc1ccc2cc3ccc(NC(C)=O)cc3nc2c1	-6.5	1.1	+	-15.4
SMILES	GC-A act	Granule exo inh	Myeloid diff MLP	NPR2 activator
Cc1cc(C)cc(NC(=O)c2cccc3c2C(=O)N(C2CCCCC2)C3)c1	.	1.4	i	.
CCSc1nc(COC(=O)NC)c(COC(=O)NC)n1C	1.3	1.3	+	1.5
CN=C1NC(C)(C)C2CCC(C)(CC2)S1	-0.4	1.3	+	-1.1
CCCc1[nH]n(-c2ccc(F)cc2)c(=O)c1C=NCC1CCCO1 (centres undefined)	0.3	3.0	i	-0.7
CCOC(=O)c1c2c(n(-c3ccc(OC)cc3)c1C)C(=O)C(=O)c1ccccc1-2	.	98.1*	?	.
N#Cc1c(-c2ccc(F)cc2)c(-c2ccc(F)cc2)nn(CCO)c1=O	-2.5	-1.2	i	-2.2
COc1ccccc1N1C(=O)c2cccnc2C1=O	-2.2	-1.6	i	1.2
N#C/C(=C\Nc1ccccc1O)c1nc2ccccc2o1	12.3	86.4*	i	9.0
CCc1cc(=O)oc2cc(OCC(=O)NCCN3CCOCC3)c(Cl)cc12	0.9	-5.7	?	-6.0
O=C(Nc1nc2c(Br)cc(Br)cc2c(=O)s1)c1ccco1	77.5*	-4.2	i	35.2*
COc1ccc(CN2C[C@]3(C=C(C)Cn4c(=O)n(-c5ccccc5)c(=O)n43)N(C(=O)OCc3ccccc3)C2=NC(=O)c2ccccc2)c(OC)c1	-2.5	.	.	3.6
COc1ccc(S[C@]2(C(=O)N3CCOCC3)CC(=O)N(C(=O)c3ccccc3)[C@@H]2c2ccc(OC)cc2)cc1	-5.2	.	.	-8.5
Cc1cccn2c(=O)c(/C=C(\C#N)S(=O)(=O)c3ccccc3)c(N3CCCCC3)nc12	0.8	-2.0	i	-1.4
CCCCN(CCCC)c1nc2ccccc2nc1C(C#N)C(=O)NCCCOC (centres undefined)	7.1	4.1	i	-3.7
NC(C(=O)O)C1ON=C(Cl)C1O (centres undefined)	-1.8	-0.8	i	-6.1
COc1ccc(OC)c(NC(=O)Nc2nc(C(C)N)cs2)c1 (centres undefined)	0.8	-5.7	i	-0.8
COc1cc(C(=O)NNC(=O)Cc2cccs2)cc(OC)c1OC	0.5	-0.2	i	4.9
C=CCN1C(=O)[C@@H](CC(=O)NCCC(C)C)[C@]2(C(=O)OC)CCCCC=C12	2.4	.	.	-3.8
CN(C)c1nc(=NCc2cccs2)ss1	14.1	65.4*	i	16.2
O=C(Nc1ccc2c(c1)OCO2)NC1CCCCN(Cc2cccc(Cl)c2)C1=O (centres undefined)	-3.0	.	.	-3.0
COc1ccc(COc2cc(-c3cccc(OC)c3)nc3ccc(N)cc23)cc1	55.9*	18.3	.	52.8*
O=C(NC1CCCCN(Cc2cccc(C(F)(F)F)c2)C1=O)C1C2CC3CC(C2)CC1C3 (centres undefined)	-2.7	.	.	7.8
CN(Cc1ccccc1)Cc1nc2c([nH]1)c(=O)n(C)c(=O)n2C	1.5	1.5	+	0.4
CC/C(=C\C1CCCCC1)C(NP(=O)(c1ccccc1)c1ccccc1)c1ccccc1 (centres undefined)	-14.6	59.2*	i	-20.1
CN(C)c1ccc(/C=C2\CCC/C(=C\c3ccccc3)C2=O)cc1	2.6	9.1	+	3.3
O=C(c1cc(C2CC2)on1)N(C1CCCCC1)C1CCOCC1	-0.7	.	.	-4.8
Cc1cccc(C)c1NC(=O)CN1C(=O)C2CC=CCC2C1=O (centres undefined)	0.5	-0.9	i	1.5
CC(=O)Oc1c(C)c(C)c2c(c1C)CC[C@@](C)(CCC[C@H](C)CCC[C@H](C)CCCC(C)C)O2	3.1	-0.2	+	5.1

Source: PubChem BioAssay
